Gal4-VP16 FLuc – inhibits Gal4-VP16 luciferase reporter, ROR gamma counter-screen; 310,000 tested, 3.5% active; Drosophila S2 Gal4-VP16 UAS-luciferase, luminescence, 20 h; Potency, µM (doses to about 53.6 µM), inactives show at the highest dose activity, negative = inhibition, usual class: inhibitors;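 further: Gal4-VP16 expression switched on by copper sulfate through the metallothionein promoter; potency means the concentration at half of the fitted maximal effect; nearly all actives have a fitted effect of over 50% in size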
RORgamma inh – blocks mouse ROR gamma transcriptional activity; P51450; Drosophila S2 Gal4-RORgamma UAS-luciferase reporter, 20 h; Potency, µM (series often up to 53.6 µM), inactives show top-dose activity change, negative = inhibition, most hits filed as inhibitors; 310,000 tested, 5.4% active; further: potency means the concentration at half of the fitted maximal effect; nearly all actives have a fitted effect of over 60% in size
Target sequence (P51450 whole entry, looked up, the tested form may be a part): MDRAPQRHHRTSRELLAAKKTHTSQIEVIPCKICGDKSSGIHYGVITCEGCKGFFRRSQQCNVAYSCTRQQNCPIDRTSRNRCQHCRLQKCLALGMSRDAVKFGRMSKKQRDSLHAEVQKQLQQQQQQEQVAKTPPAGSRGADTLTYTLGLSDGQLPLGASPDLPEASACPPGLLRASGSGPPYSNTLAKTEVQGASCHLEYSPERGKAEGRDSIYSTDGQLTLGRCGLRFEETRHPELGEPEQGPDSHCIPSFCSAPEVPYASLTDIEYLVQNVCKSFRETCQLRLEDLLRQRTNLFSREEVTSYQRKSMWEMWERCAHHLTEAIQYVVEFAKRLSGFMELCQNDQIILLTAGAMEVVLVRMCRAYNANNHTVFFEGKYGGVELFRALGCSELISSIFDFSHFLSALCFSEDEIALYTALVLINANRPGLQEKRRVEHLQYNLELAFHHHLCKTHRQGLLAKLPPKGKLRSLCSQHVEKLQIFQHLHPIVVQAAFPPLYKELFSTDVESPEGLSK
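Stable Schneider cell line, Gal4 DNA-binding domain fused to ROR gamma, UAS-luciferase. Cmpd 1 hr RT → CuSO4 700 uM final → 20 hr RT → luciferase reagent 10 min → luminescence.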
Coupling enz – counter-screen for Giardia aldolase inhibitors: coupling enzyme system | coupling enzyme system counterscreen, AmpLite Red fluorescence | 290,000 tested, 0.67% active | activity change, negative = inhibition, % at 58.2 µM, hits read low; in the data active means activity change below about -30%
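Activity here indicates interference with the coupling reaction, not aldolase inhibition. Compounds at 57.5 uM final met coupling enzymes for 10 min at RT; substrate and AmpLite Red detection followed, with a 525/598 nm fluorescence read after 20 min.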
ELG1 repair inh – ELG1-dependent DNA repair inhibition | HEK293T ELG1-luciferase reporter, luminescence, 16 h; DNA damage induced by 5-fluorouridine | 330,000 tested, 2.3% active | Potency, µM (series often up to 46.1 µM), without a hit: at the highest dose activity change, negative = inhibition, hits mostly inhibitors; further: potency means the concentration at half of the fitted maximal effect; nearly all actives have a fitted effect of over 55% in size
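Luminescence from the luciferase reporter, measured 30 min after ONE-Glo reagent at room temperature, was the read-out. Beforehand, 2,000 cells per well were exposed for 16 hr at 37 °C to 5-fluorouridine together with compound or vehicle.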
TSHR antag – human thyrotropin receptor antagonism; TSHR-expressing cells, TSH-stimulated cAMP HTRF, 2 h; active compounds read low; activity change, negative = inhibition, % at 11.5 µM; 330,000 tested, 0.2% active;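 active means activity change below a set negative limit, meaning inhibition stronger than a set level, cut at about -70% in these data; inconclusive means activity change between two set negative limits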
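Cell-based HTRF cAMP assay; TSHR cells + compound, TSH EC80 (4nM final), 2 h, 37 deg C. Lysis with anti-cAMP cryptate and cAMP-d2, 30 min RT, read 665/620 nm.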
Numbers without * were called inactive; [ ] = dose if it differs, or a comment. Most compounds without a hit are left out; they make up all but 8% or so of the library. Unless noted, the call rests on the fitted dose curve; in most records, active means well fitted curve in the direction sought with a large enough effect; inconclusive means small, poorly fitted or top-dose-only effect, or another doubt; inactive means no such curve, though single readings can be large; an effect the other way counts as inactive or inconclusive. On the % scale 0 is the no-effect control and ±100 the full control effect.

What do the screens show for `O=c1c(-c2ccc(F)cc2)nc2cnc(Oc3cccc(Cl)c3)nc2n1C[C@H]1CCCO1`?
Gal4-VP16 FLuc: -4%; RORgamma inh: 23%; Coupling enz: 0

How did O=C(COc1cc(Cl)ccc1Cl)Nc1nnc(C2CC2)s1 do in these assays?
Gal4-VP16 FLuc: -14%; RORgamma inh: -2%; ELG1 repair inh: inconclusive; TSHR antag: 11

How did COC(=O)Cc1ccc(NC(=S)N2CCCC(C)C2)cc1 (stereo not given) do in these assays?
Gal4-VP16 FLuc: 11µM*; RORgamma inh: 13µM*; Coupling enz: 2; ELG1 repair inh: inconclusive; TSHR antag: 22

How did CCOC(=O)Nc1cccc(Cl)c1C do in these assays?
Gal4-VP16 FLuc: 5%; RORgamma inh: 1%; Coupling enz: 0; ELG1 repair inh: 22%; TSHR antag: -7

What do the screens show for `COc1ccc(C(=O)N2CCCC(c3nc(-c4cc(OC)c(OC)c(OC)c4)no3)C2)cc1` (stereo not given)?
Gal4-VP16 FLuc: 11%; RORgamma inh: 7%; Coupling enz: -1; ELG1 repair inh: 7.3µM*; TSHR antag: -2

How did COC(=O)c1ccc(N2CN=C(c3ccc(C)cc3)NC2=S)cc1 do in these assays?
Gal4-VP16 FLuc: -3%; RORgamma inh: 12%; Coupling enz: 1; ELG1 repair inh: 10%; TSHR antag: 19

Results for COc1ccc(NC(=S)Nc2ccc(F)cc2)cc1 ?
Gal4-VP16 FLuc: inconclusive; RORgamma inh: inconclusive; Coupling enz: 4; ELG1 repair inh: -1%; TSHR antag: 2

What do the screens show for `CC(C)C(NC(=O)C12CC3CC(CC(C3)C1)C2)C(=O)NC1=NCCS1` (stereo not given)?
Gal4-VP16 FLuc: -4%; RORgamma inh: 18µM*; Coupling enz: 3; ELG1 repair inh: inconclusive; TSHR antag: 1

How did COc1ccccc1Nc1nc(N)nc(CN2CCN(Cc3ccccc3)CC2)n1 do in these assays?
Gal4-VP16 FLuc: 13%; RORgamma inh: -27%; Coupling enz: 3; ELG1 repair inh: -2%; TSHR antag: 0

How did Cc1cccc(C(=O)Nc2c(C(=O)N(C)C)cnn2-c2ccccc2)c1 do in these assays?
Gal4-VP16 FLuc: -5%; RORgamma inh: -3%; Coupling enz: 3; ELG1 repair inh: -4%; TSHR antag: 10

What do the screens show for `O=C(Nc1cccc(S(=O)(=O)Nc2ccccc2F)c1)c1ccc2ccccc2n1`?
Gal4-VP16 FLuc: -10%; RORgamma inh: 25%; Coupling enz: -4; ELG1 repair inh: inconclusive; TSHR antag: -32

What do the screens show for `O=C(CCS(=O)(=O)c1ccc(F)cc1)Nc1nc(-c2ccccn2)cs1`?
Gal4-VP16 FLuc: -22%; RORgamma inh: 10µM*; Coupling enz: 1; ELG1 repair inh: inconclusive; TSHR antag: -110*

How did CCOc1ccc(Br)cc1S(=O)(=O)NC1CCCC1 do in these assays?
ELG1 repair inh: 5%; TSHR antag: -1

Results for CCC(=O)Nc1nonc1-c1nc2ccccc2n1CCC(C)C ?
Gal4-VP16 FLuc: -16%; RORgamma inh: -36%; Coupling enz: 8; ELG1 repair inh: 23µM*; TSHR antag: -7

Results for CCc1nc(C(N)=O)c2[nH]c(=O)n(-c3ccccc3F)c2n1 ?
Gal4-VP16 FLuc: -8%; RORgamma inh: -17%; Coupling enz: 0; ELG1 repair inh: inconclusive; TSHR antag: 6

Results for O=C(NCc1ccncc1)c1ccc(S(=O)(=O)Nc2ccccc2)cc1 ?
ELG1 repair inh: 8%; TSHR antag: 10

Results for COc1ccccc1-c1cncnc1NCc1cnc(C)cn1 ?
Gal4-VP16 FLuc: 3%; RORgamma inh: 6%; Coupling enz: 0

What do the screens show for `Cc1cc(=O)c2c(O)cc(O)c(C)c2o1`?
Gal4-VP16 FLuc: 2%; RORgamma inh: -36%; Coupling enz: -17

What do the screens show for `C/C(=N\NC(=S)NCCc1ccccc1)c1ccc(Cl)cc1Cl`?
Gal4-VP16 FLuc: 6.3µM*; RORgamma inh: 1.8µM*; Coupling enz: 0; ELG1 repair inh: 0%; TSHR antag: -26

What do the screens show for `O=C(N/N=C/c1c[nH]c2ccccc12)c1cccc([N+](=O)[O-])c1`?
Gal4-VP16 FLuc: inconclusive; RORgamma inh: 13µM*; Coupling enz: -2; ELG1 repair inh: -14%; TSHR antag: -6

What do the screens show for `Cc1ccccc1-n1c([C@@H]2C[C@H]2c2ccccc2)n[nH]c1=S`?
Gal4-VP16 FLuc: inconclusive; RORgamma inh: 5µM*; Coupling enz: 0; ELG1 repair inh: -9%; TSHR antag: -1

Results for Cc1cc(C)c2nc(N(CCCN(C)C)C(=O)c3ccc4c(c3)CCCC4)sc2c1 ?
ELG1 repair inh: -10%; TSHR antag: 12

What do the screens show for `Nc1n[nH]c2c1C1(CCCC1)Cc1ccccc1-2`?
Gal4-VP16 FLuc: -11%; RORgamma inh: inconclusive; Coupling enz: -2; ELG1 repair inh: inconclusive; TSHR antag: 6

How did COc1ccc(/C=C/C2=CC(C)(C)NC(=S)N2)cc1OC do in these assays?
Gal4-VP16 FLuc: -16%; RORgamma inh: 3.2µM*; Coupling enz: 1; ELG1 repair inh: -17%; TSHR antag: -9

What do the screens show for `CC[C@]1(O)C[C@@H]2CN(CCc3c([nH]c4ccccc34)[C@](C(=O)OC)(c3cc4c(cc3OC)N(C)[C@H]3[C@](O)(C(=O)OC)[C@@H](C(=O)OC)[C@@]5(CC)C=CCN6CC[C@@]43[C@@H]65)C2)C1`?
Gal4-VP16 FLuc: inconclusive; RORgamma inh: 45%; Coupling enz: -1

How did Cc1cccc(C)c1NC(=O)CN(C)C(=O)CC1Sc2ccccc2NC1=O (stereo not given) do in these assays?
ELG1 repair inh: 28%; TSHR antag: -7

What do the screens show for `O=C(c1ccc(S(=O)(=O)c2ccccc2Cl)c([N+](=O)[O-])c1)N1CCN(Cc2ccccc2)CC1`?
Gal4-VP16 FLuc: -74%; RORgamma inh: -9%; Coupling enz: -3; ELG1 repair inh: 23µM*; TSHR antag: 3

Results for NC(=S)N=Nc1c(O)n(CCCl)c2ccc(Cl)cc12 ?
Gal4-VP16 FLuc: 3.5µM*; RORgamma inh: 0.79µM*; Coupling enz: 2; ELG1 repair inh: -26%; TSHR antag: 1

Results for Cc1oc(/C=N/NC(=O)CC2(C)OCCO2)cc1Br ?
Gal4-VP16 FLuc: 3%; RORgamma inh: 2%; Coupling enz: 2; ELG1 repair inh: inconclusive; TSHR antag: 3

How did CN(C)S(=O)(=O)c1ccc(NC(=O)/C=C/c2ccccc2Cl)cc1 do in these assays?
Gal4-VP16 FLuc: -10%; RORgamma inh: 0.5µM*; Coupling enz: -6; ELG1 repair inh: -11%; TSHR antag: -8
